Compound activity deposited in PubChem BioAssay by National Center for Advancing Translational Sciences (NCATS).
HCV inhibitor: qHTS Assay for Inhibitors of Hepatitis C Virus (HCV); Huh7.5.1 HCVcc-Cre infection, luciferase reporter, 44 h; Potency, µM (series often up to 41.8 µM), without a hit: at the top dose activity change, negative = inhibition, hits mostly inhibitors; 340,000 compounds, 3.4% hits; AID 651820, 2012; active = well fitted inhibition curve with a large enough effect; inconclusive = small, poorly fitted or top-dose-only effect, or another doubt; inactive = no such curve, though single readings can be large or run the other way; note: potency is the fitted concentration of half-maximal effect
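Cells seeded at 1,000/well and cultured 4 h, then compounds added followed by HCVcc-Cre virus (~0.5 moi). After 44 h further culture, luciferase substrate was added, plates held 15 min at room temperature, and luminescence read for 15 sec.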
Vaccinia Venus: qHTS for Stage-Specific Inhibitors of Vaccinia Orthopoxvirus: Venus Reporter Primary qHTS | Vaccinia virus Venus reporter expression, fluorescence | Potency, µM (series often up to 36.5 µM), for the others: top-dose activity change, negative = inhibition, actives largely listed as inhibitors | 330,000 compounds, 0.46% hits | AID 720580, 2013; calls by dose curve; tested in A549 cells; note: potency is the fitted concentration of half-maximal effect; nearly all actives have a fitted effect of over 30% in size
HCMV inh: qHTS Assay for inhibitors of the human cytomegalovirus (HCMV); HFF cells, HCMV-luciferase reporter, 72 h; hits give low values; activity change, negative = inhibition, % at 57.5 µM; 410,000 compounds, 4.5% hits; in the data active = activity change below about -60%; inconclusive = no clear call, values can overlap the other calls; inactive = above about -39%
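Compounds were evaluated in HFFs infected with an HCMV luciferase reporter virus (MOI 1 PFU/cell). Luciferase in lysates collected 72 h post infection served as the replication measure.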
Vaccinia mCherry: qHTS for Stage-Specific Inhibitors of Vaccinia Orthopoxvirus: mCherry Reporter Primary qHTS | Vaccinia virus mCherry reporter infection, fluorescence | Potency, µM (top dose mostly 36.5 µM), without a hit: top-dose activity change, negative = inhibition, hits mostly inhibitors | 310,000 compounds, 0.63% hits; calls by dose curve; tested in A549 cells; note: potency is the fitted concentration of half-maximal effect; nearly all actives have a fitted effect of over 35% in size
FMDV inh: High Throughput Screening for Foot and Mouth Disease Virus Antivirals; Potency, µM (top dose mostly 57.9 µM), for inactives: at the top dose activity change, negative = inhibition, hits mostly inhibitors; AID 1159524, 2015; FMDV antiviral cell-based qHTS; 410,000 compounds, 1.2% hits; calls by dose curve; tested in HEK293T cells; note: read-out not given here; potency is the fitted concentration of half-maximal effect; nearly all actives have a fitted effect of over 45% in size
* hit, by the source's call; ! = a repeat was not active; [ ] = dose if it differs, or a comment. Compounds with a hit are over-represented: about 7.3% of the library has one in this group of screens. % is set by controls: 0 for no effect and ±100 for the full control effect.

Results for Cc1ccc([N+](=O)[O-])c(OCCN2CCCCCC2)c1 ?
HCV inhibitor: -9%; HCMV inh: -78*; FMDV inh: -10%

What do the screens show for `CC1CC(C)CN(C(=O)CNC(=O)c2sc3ccccc3c2Cl)C1` (configuration not stated)?
HCV inhibitor: 8.9µM*; HCMV inh: inconclusive; FMDV inh: 7%

What do the screens show for `CCOC(=O)c1cccn1C1C(=O)N(Cc2ccc(Cl)nc2)c2c(F)cccc21` (configuration not stated)?
HCMV inh: -5

What do the screens show for `CCN(CC)c1ccc2c(C)c(-c3ccc(N)cc3)c(=O)oc2c1`?
HCV inhibitor: 8.9µM*; Vaccinia Venus: -27%; HCMV inh: inconclusive; FMDV inh: 0%

Results for COc1cccc(Nc2nc(-c3sc(N)nc3C)cs2)c1 ?
HCV inhibitor: inconclusive; Vaccinia Venus: 5%; HCMV inh: -1; Vaccinia mCherry: inactive; FMDV inh: 39%

What do the screens show for `Cc1[nH][nH]c(=O)c1C(c1ccc(-c2ccc(F)cc2)o1)c1c(C)[nH][nH]c1=O`?
HCV inhibitor: 4%; Vaccinia Venus: -2%; HCMV inh: 17; Vaccinia mCherry: -7%; FMDV inh: -28%

How did Cc1cccc(N2CCN(c3ncnc4c3cnn4-c3ccc(Cl)cc3)CC2C)c1 (configuration not stated) do in these assays?
Vaccinia Venus: -3%; HCMV inh: 1; Vaccinia mCherry: -28%; FMDV inh: 32µM*

What do the screens show for `CCCCn1nnnc1C(c1cc2ccccc2o1)N1CCN(C(=O)OC(C)(C)C)CC1` (configuration not stated)?
Vaccinia Venus: 3%; HCMV inh: 16; Vaccinia mCherry: -8%; FMDV inh: -8%

What do the screens show for `Cc1cc(C(=O)COC(=O)c2ccccc2O)c(C)n1Cc1cccs1`?
HCV inhibitor: inconclusive; HCMV inh: -103*; FMDV inh: 28µM*

How did Cc1cc(C)c(S(=O)(=O)N2CCN(C(=O)c3cc(=O)[nH]c4ccccc34)CC2)c(C)c1 do in these assays?
HCV inhibitor: -6%; HCMV inh: -1; FMDV inh: -25%

Results for COc1ccc(C(=O)Nc2nc3c(s2)CCCC3)cc1S(=O)(=O)N1CCCc2ccccc21 ?
HCV inhibitor: inconclusive; Vaccinia Venus: 2%; HCMV inh: -66*; Vaccinia mCherry: 11µM*; FMDV inh: 16%

Results for O=C(NNC(=O)c1cccnc1SCc1cccc([N+](=O)[O-])c1)c1ccccn1 ?
HCV inhibitor: inconclusive; Vaccinia Venus: inconclusive; HCMV inh: -100*; Vaccinia mCherry: 4µM*; FMDV inh: -20%

How did CCOC(=O)C1=C(c2ccccc2)NC(=O)NC1c1ccc(O)c(Cl)c1 (configuration not stated) do in these assays?
HCV inhibitor: 0%; HCMV inh: -102*; FMDV inh: 8.9µM*

What do the screens show for `Cc1ccc(NC(=O)OCCN(C)C(=O)Nc2ccc(C)cc2C)c(C)c1`?
HCMV inh: -35

What do the screens show for `CCOc1ccc(-n2cc(-c3ccccc3)c3c(N4CCOCC4)ncnc32)cc1`?
HCV inhibitor: 11µM*; Vaccinia Venus: -9%; HCMV inh: 47; Vaccinia mCherry: -16%; FMDV inh: inconclusive

What do the screens show for `CCOC(=O)C1(CCOc2ccccc2)CCN(Cc2ccccc2O)CC1`?
HCV inhibitor: inconclusive; Vaccinia Venus: -18%; HCMV inh: 18; Vaccinia mCherry: inactive; FMDV inh: -29%

Results for CC(C)NC(=O)N1CC2(CCN(C(=O)c3cc(C(F)(F)F)cc(C(F)(F)F)c3)CC2)C1 ?
FMDV inh: -4%

What do the screens show for `COc1ccc(N(CC(=O)N2CCC(C(N)=O)CC2)S(=O)(=O)c2ccccc2)cc1`?
HCV inhibitor: -8%; Vaccinia Venus: -7%; HCMV inh: 18; Vaccinia mCherry: inactive; FMDV inh: 7%

What do the screens show for `CCN(C(=O)COc1cc(=O)n(C)c2ccccc12)c1cccc(C(F)(F)F)c1`?
Vaccinia Venus: -7%; HCMV inh: -39; Vaccinia mCherry: -13%; FMDV inh: -24%

Results for COC(=O)CCC(C)C1CCC2C3CC[C@H]4CC(O)CC[C@@]4(C)C3CC(O)[C@]12C (some centres not stated) ?
Vaccinia Venus: 10µM*; Vaccinia mCherry: inconclusive; FMDV inh: -6%

Results for COc1ccc(NC(=O)Cn2nc(C(=O)O)c3ccccc3c2=O)cc1Cl ?
HCV inhibitor: 12%; Vaccinia Venus: -10%; HCMV inh: 46; Vaccinia mCherry: 1%; FMDV inh: -7%

What do the screens show for `COc1ccccc1NC(=O)Cn1c(=O)n(-c2cccc(C)c2)c(=O)c2c1c1cc(C)ccc1n2C`?
Vaccinia Venus: -13%; HCMV inh: 116; Vaccinia mCherry: 0%; FMDV inh: 0%

What do the screens show for `CC(C)c1ccc(NC(=S)Nc2ccc3cn[nH]c3c2)cc1`?
HCV inhibitor: 2%; Vaccinia Venus: -14%; HCMV inh: -27; Vaccinia mCherry: -7%; FMDV inh: 4%

How did CCCCCCn1c(=O)[nH]c2c(c1=O)CCC2 do in these assays?
HCV inhibitor: -5%; Vaccinia Venus: -11%; HCMV inh: 19; Vaccinia mCherry: inactive; FMDV inh: 0%

How did COc1ccc(Cl)cc1NC(=O)c1cc(C)no1 do in these assays?
HCV inhibitor: 10µM*; Vaccinia Venus: -8%; HCMV inh: 56; Vaccinia mCherry: inactive; FMDV inh: -1%

What do the screens show for `Cc1oc2c(Cl)c(Cl)c(O)c(CN(C)C)c2c1C(=O)c1ccc(Cl)cc1`?
HCV inhibitor: inconclusive; HCMV inh: -69*; FMDV inh: inconclusive

How did CCCc1cc(-c2nc(N)ncc2-c2csc(C)n2)c(O)cc1OC do in these assays?
HCV inhibitor: 1%; HCMV inh: -18; FMDV inh: -10%

How did Cc1cc2c(c(C)c1Cl)C(c1ccc3c(c1)OCO3)CC(=O)O2 (configuration not stated) do in these assays?
HCV inhibitor: 2%; Vaccinia Venus: -20%; HCMV inh: 15; Vaccinia mCherry: -15%; FMDV inh: -13%

What do the screens show for `Cc1ccccc1CN1CCC(CNc2ncnc3onc(-c4ccc(Cl)cc4)c23)CC1`?
Vaccinia Venus: 2%; HCMV inh: 3; Vaccinia mCherry: -8%; FMDV inh: inconclusive

What do the screens show for `COc1ccc(-c2cc(=O)c3cc(O)ccc3o2)cc1`?
HCV inhibitor: 5.6µM*; Vaccinia Venus: -8%; HCMV inh: 118; Vaccinia mCherry: -8%; FMDV inh: 22%
